# According to PubChem BioAssay (NCI):
# The panel holds about 83,000 compounds, 20% with a hit somewhere; the sample as a whole holds those more often.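 How to read the values: 0–100, growth inhibition (40 = 60% inhibited); 0, no net growth; -100 to 0, cell death (-40 = 40% of starting cells died; -100 = all dead).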 The source made the active and inactive calls. The calls were made as follows: active = growth percent below 10; inactive = the rest.
# System: HL-60(TB) leukemia
# Test: NCI-60 one-dose screen, 48 h (100 = growth as untreated, 0 = no growth, -100 = all killed)
# Conditions: 10 µM unless noted
row,SMILES,growth
1,CCCCCCCCCCCCCCCCCCOc1ccccc1CC(=O)OCC[N+](CC)(CC)CC,-20.7% (active)
2,O=[N+]([O-])c1ccc2c(c1)Cc1cc(I)ccc1-2,92.8% (inactive)
3,O=C1CCCCN1CCCCC#Cc1ccccc1C#Cc1ccc([N+](=O)[O-])cc1,-25.7% (active)
4,Clc1ccc(-c2nc(-c3ccco3)cn3ccnc23)cc1,102% (inactive)
5,CCN(CC)c1nc(SCC(=O)Nc2nc3ccc(C)cc3s2)nc(-c2ccccc2)c1C#N,96.5% (inactive)
6,CCc1ccc2nc(NC(=O)Cc3csc(NC(=O)c4ccco4)n3)sc2c1,74.2% (inactive)
7,N#Cc1c(-c2ccccc2)cc(-c2ccccc2)n(CCCCC(=O)NO)c1=O,11% (inactive)
8,NCCCn1c2c(c3cc(-c4ccn[nH]4)ccc3c1=O)C(=O)c1ccccc1-2,39.6% (inactive)
9,COc1ccccc1/C=C(/C(=O)c1ccccc1)c1ccccc1,71.8% (inactive)
10,CCOC(=O)c1cc2c(n1Cc1cc(OC)c(OC)c(OC)c1)-c1oncc1CCC2,-8.69% (active)
11,O=S(=O)(Nc1ccc(F)cc1)c1ccc(-c2cnc(C3CC3)o2)cc1,-28.1% (active)
12,C=C1C(=O)O[C@H]2[C@H]1CC/C(COC(=O)N1CCC[C@H]1C(=O)Nc1ccc(OC)c(C(N)=O)c1O)=C\CC[C@@]1(C)O[C@@H]21,-10% (active)
13,N#Cc1c(NCc2ccccc2I)sc2c1CCCCC2,100% (inactive)
14,COc1ccc(-c2cc(-c3cc(OC)c(OC)c(OC)c3)c(C#N)c(=O)n2CCCCC(=O)NO)cc1,44% (inactive)
15,C(=N\Nc1nnn(Cc2ccccc2)n1)/c1ccccc1,5.57% (active)
16,COc1cc(C(=O)c2c(-c3ccccc3)oc3c(OC)cccc23)cc(OC)c1O,3.31% (active)
17,Cc1nc2c3c(ncn2n1)Oc1c(c(=O)[nH]c2ccccc12)C3c1ccc(Cl)cc1 (stereo unspecified),98% (inactive)
18,CCCCCCCCCCCCCCCCC(=O)O.CCCCCCCCCCCCCCCCCC(=O)O.CCCCCCCCCCCCCCCCCC(=O)O.CCCCCCCCCCCCCCCCCC(=O)O.CCCCCCCCCCCCCCCCCC(=O)O.CO[CH-]OC12COC1CC(O)C1(C)C(O)C(OC(C)O)C3=C(C)C(OC(=O)C(O)C([NH-])c4ccccc4)CC(O)(C(OC(=O)c4ccccc4)C21)C3(C)C.[Cu+].[Zn].[Zn].[Zn].[Zn].[Zn] (stereo unspecified),-3.29% (active)

row,SMILES,growth
1,CCOC(=O)c1c(NS(=O)(=O)c2ccc(C)cc2)sc2c1CCC1(C2)OCCO1,88.5% (inactive)
2,CCCCCCCCCCCCCC1=NCCN1CCO,2.28% (active)
3,Cc1ccc(Nc2nc(N)nc(Nc3ccc4ccccc4c3)n2)cc1,22.5% (inactive)
4,COc1ccc(-c2nn(-c3cccc(Cl)c3)cc2/C=C2\C(=N)N(c3ccccc3)N=C2N)cc1,9.27% (active)
5,Cc1cc2nc(CC(=O)c3cccc([N+](=O)[O-])c3)c(=O)[nH]c2cc1C,93.5% (inactive)
6,COC(=O)C1=Nc2ccc(F)cc2/C1=C/c1sc(=S)[nH]c1O,-28.8% (active)
7,CSc1nc2ccc(C)cc2cc1/C=N/O,91.6% (inactive)
8,Nc1nc(N=Nc2ccc(O)cc2)cc(=O)[nH]1,95.6% (inactive)
9,COc1ccc(NC(=O)[C@@H]2C[C@H]2c2ccccc2)c(C(N)=O)c1,93.9% (inactive)
10,CC[C@]1(O)CC2CN(CCc3c([nH]c4ccccc34)C(C(=O)OC)(c3cc4c(cc3OC)N(C=O)[C@H]3[C@@](O)(C(=O)OC)[C@H](OC(C)=O)[C@]5(CC)[C@@H]6C[C@@H]6CN6CC[C@]43[C@@H]65)C2)C1 (stereo partly specified),0.642% (active)
11,CCC(=C(c1ccc(OCCN(CC)CC)cc1)c1ccc(OCCN(CC)CC)cc1)c1ccc(Cl)cc1,-51.6% (active)
12,O=C(CCCCCCSc1nc(-c2ccccc2)cc(-c2ccccc2)n1)NO,-33.2% (active)
13,Nc1n[nH]c2ccc([C@@H]3Nc4cc5[nH]ncc5cc4[C@H]4C5CCC(C5)[C@@H]34)cc12 (stereo partly specified),-8.95% (active)
14,CCCCCCCN(CCCCCCC)C(=N)c1ccc(OC)c2ccccc12,-66.4% (active)
15,CCCCn1c2cc(OCc3cn(-c4ccc(Cl)cc4)nn3)ccc2c2ccnc(C)c21,-46.5% (active)
16,O=C1CC(SC(=S)C2CCCC2=O)C(=O)N1 (stereo unspecified),97% (inactive)
17,O=c1c2ccccc2c(=O)c2c1sc1c(=O)c3ccc(O)cc3c(=O)c12,-30.6% (active)
18,CCN1CCN(c2ccc(NC(=O)Nc3nc4ccc(-c5ccccc5OC)cc4s3)cc2)CC1,-74.1% (active)
